Measured values as given in PubChem BioAssay (NCATS).
Several values for one entry are separate records, joined by “and”; a condition that tells them apart may be missing. Identical values can stand only once. Records with an inconclusive call do not appear. Activity calls are given as the source filed them. Unless noted, the call rests on the fitted dose curve; in most records, active means well fitted curve in the direction sought with a large enough effect; inconclusive means small, poorly fitted or top-dose-only effect, or another doubt; inactive means no such curve, though single readings can be large; an effect the other way counts as inactive or inconclusive.

Key:
[1] = qHTS assay for small molecule agonists of the antioxidant response element (ARE) signaling pathway (AID 651741; active means well fitted activation curve with a large enough effect in the signal ratio; the % refers to the signal ratio; further: potency means the concentration at half of the fitted maximal effect; on activation: % of control where 0% means no effect)
In short: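 Reporter: beta-lactamase under ARE, stably in HepG2. Exposure: 16 h, 37 C, compounds delivered in DMSO by pin tool after 5 h cell preincubation. Readout: FRET substrate fluorescence after 2 h at RT.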

[2] = qHTS assay for small molecule activators of the nuclear factor-kappa B (NF-kB) signaling pathway (AID 651749; active means well fitted activation curve with a large enough effect in the signal ratio; the % refers to the signal ratio; further: series mostly up to about 77 µM; % of control where 0% means no effect); conditions: NF-kB-bla ME-180 cells, beta-lactamase FRET ratio, 16 h; active compounds read high
In short: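 Human ME-180 cervical cells with an NF-kB-bla construct; compounds added via 23 nL pin transfer, DMSO as vehicle; incubation 16 hr. Reporter activity measured by FRET disruption.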

[3] = qHTS assay for small molecule disruptors of the mitochondrial membrane potential - 1 hr assay (AID 651754; calls by dose curve; further: nearly all actives have a fitted effect of over 35% in size; further: potency means the concentration at half of the fitted maximal effect)
In short: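 Mitochondrial potential in living HepG2 cells after 1 hr compound treatment at 37C was read with Mito-MPS dye added for a further 30 min. Red aggregate and green monomer fluorescence were measured; loss of potential leaves dye as cytoplasmic monomers.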

[4] = qHTS assay for small molecule disruptors of the mitochondrial membrane potential - 5 hr assay (AID 651755; calls by dose curve; further: nearly all actives have a fitted effect of over 40% in size; further: potency means the concentration at half of the fitted maximal effect)
In short: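 Seed HepG2 overnight, add compound, incubate 5 hr at 37C and 5% CO2, stain 30 min with Mito-MPS, then measure monomer (490/535 nm) and aggregate (540/590 nm) fluorescence.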

[5] = molecular target: Tumor necrosis factor (Homo sapiens) (UniProt P01375); experiment: qHTS assay to identify small molecules that stimulate Tumor Necrosis Factor-alpha (TNF-alpha) secretion (AID 651757; active means well fitted curve in the direction sought with a large enough effect in the signal ratio; the % refers to the signal ratio; further: 0% is about no effect)
In short: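 Secreted TNF-alpha quantified by TR-FRET sandwich of two labeled anti-TNF-alpha antibodies, incubated 3 hr at room temperature. Preceded by 17 hr, 37 C compound treatment of THP-1 cells at 3000 cells/well.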

[6] = qHTS assay for environmental chemicals that activate the Aryl hydrocarbon Receptor (AhR) signaling pathway (AID 651777); conditions: 1A2-DRE human hepatoma cells, luciferase, 24 h; activation: active compounds read high; further: nearly all actives have a fitted effect of over 15% in size; further: potency means the concentration at half of the fitted maximal effect; on activation: % of control where 0% means no effect
In short: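 Human hepatoma 1A2-DRE cells stably carrying a DRE/CYP1A2 promoter–luciferase reporter, 1,200 cells/well, exposed to compound 24 hr at 37 C. Luciferase read by One-Glo luminescence after 30 min at room temperature; increased signal marks AhR activation.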

[7] = molecular target: Peroxisome proliferator-activated receptor alpha (Homo sapiens) (UniProt Q07869); experiment: qHTS assay for small molecule agonists of the peroxisome proliferator-activated receptor alpha (PPARalpha) signaling pathway (AID 651778); conditions: PathHunter PPARalpha complementation, chemiluminescence, 6 h; max response: active compounds read high; further: potency means the concentration at half of the fitted maximal effect; on max response: % of control where 0% means no effect
In short: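 Cells plated at 2,000/well and held overnight at 37 C, 5% CO2, then compound added by pin tool for 6 hr; after PathHunter detection reagent and 60 min at room temperature, chemiluminescence from enzyme complementation was read.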

[8] = molecular target: Nuclear receptor ROR-gamma (Homo sapiens) (UniProt P51449); experiment: qHTS assay for small molecule antagonists of the retinoid-related orphan receptor gamma (ROR-gamma) signaling pathway (AID 651802); further: nearly all actives have a fitted effect of over 60% in size; further: potency means the concentration at half of the fitted maximal effect
In short: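 Luminescence (One-Glo, 30 min RT) measured 16 h after compound addition and doxycycline induction at 37C. Reporter: RORE-luciferase under TET-inducible ROR-gamma in CHO cells.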

[9] = molecular target: Tyrosine-protein kinase Yes (Homo sapiens) (UniProt P07947); experiment: qHTS for small molecule inhibitors of Yes1 kinase: Primary Screen (AID 686947); further: nearly all actives have a fitted effect of over 60% in size; further: potency means the concentration at half of the fitted maximal effect
In short: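 ADP-Glo luminescence reports ADP formed by 4 nM Yes1 phosphorylating poly(E4Y) (0.3 mg/mL) with 0.1 mM ATP for 60 min at room temperature, following 20 min compound preincubation; normalised between DMSO wells with and without enzyme.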

[10] = qHTS assay to identify small molecules that stimulate interleukin-8 (IL-8) secretion (AID 651758; active means well fitted activation curve with a large enough effect in the signal ratio; the % refers to the signal ratio; further: 0% is about no effect)
In short: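 Quantitative HTS in THP-1 monocytic cells at 2000 cells per well, with 16 hrs compound incubation at 37 C. IL-8 in the medium was then quantified by HTRF immunoassay, read after 1-3 hrs at room temperature.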

Sequence of Tyrosine-protein kinase Yes (Homo sapiens) (P07947 whole entry, looked up): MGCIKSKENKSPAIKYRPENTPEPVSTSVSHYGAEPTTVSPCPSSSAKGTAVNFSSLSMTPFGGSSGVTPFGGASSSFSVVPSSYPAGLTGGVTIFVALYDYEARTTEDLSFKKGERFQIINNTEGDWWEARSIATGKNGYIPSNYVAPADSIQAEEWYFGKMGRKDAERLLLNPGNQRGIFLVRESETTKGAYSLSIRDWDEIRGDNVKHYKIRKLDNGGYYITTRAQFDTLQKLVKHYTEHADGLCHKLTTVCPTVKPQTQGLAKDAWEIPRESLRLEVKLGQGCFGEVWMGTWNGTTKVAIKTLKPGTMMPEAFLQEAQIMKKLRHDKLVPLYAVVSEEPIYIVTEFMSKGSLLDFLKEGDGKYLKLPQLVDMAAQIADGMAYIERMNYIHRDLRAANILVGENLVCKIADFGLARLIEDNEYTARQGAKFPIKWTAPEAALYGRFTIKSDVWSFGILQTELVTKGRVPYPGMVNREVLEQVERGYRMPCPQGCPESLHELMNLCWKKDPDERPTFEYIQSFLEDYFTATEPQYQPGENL
Sequence of Peroxisome proliferator-activated receptor alpha (Homo sapiens) (Q07869 whole entry, looked up): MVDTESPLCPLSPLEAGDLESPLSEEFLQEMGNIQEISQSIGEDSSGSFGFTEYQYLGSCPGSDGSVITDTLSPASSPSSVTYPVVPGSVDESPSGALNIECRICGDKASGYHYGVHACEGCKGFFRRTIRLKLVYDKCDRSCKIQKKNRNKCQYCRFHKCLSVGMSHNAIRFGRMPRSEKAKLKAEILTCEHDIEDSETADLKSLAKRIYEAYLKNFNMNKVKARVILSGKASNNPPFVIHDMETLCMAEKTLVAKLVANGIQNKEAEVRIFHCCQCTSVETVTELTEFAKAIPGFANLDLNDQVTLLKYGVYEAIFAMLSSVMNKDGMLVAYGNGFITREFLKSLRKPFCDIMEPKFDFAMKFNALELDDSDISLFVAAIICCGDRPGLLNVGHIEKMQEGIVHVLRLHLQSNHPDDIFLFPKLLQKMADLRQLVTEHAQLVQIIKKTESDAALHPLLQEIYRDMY
Sequence of Nuclear receptor ROR-gamma (Homo sapiens) (P51449 whole entry, looked up): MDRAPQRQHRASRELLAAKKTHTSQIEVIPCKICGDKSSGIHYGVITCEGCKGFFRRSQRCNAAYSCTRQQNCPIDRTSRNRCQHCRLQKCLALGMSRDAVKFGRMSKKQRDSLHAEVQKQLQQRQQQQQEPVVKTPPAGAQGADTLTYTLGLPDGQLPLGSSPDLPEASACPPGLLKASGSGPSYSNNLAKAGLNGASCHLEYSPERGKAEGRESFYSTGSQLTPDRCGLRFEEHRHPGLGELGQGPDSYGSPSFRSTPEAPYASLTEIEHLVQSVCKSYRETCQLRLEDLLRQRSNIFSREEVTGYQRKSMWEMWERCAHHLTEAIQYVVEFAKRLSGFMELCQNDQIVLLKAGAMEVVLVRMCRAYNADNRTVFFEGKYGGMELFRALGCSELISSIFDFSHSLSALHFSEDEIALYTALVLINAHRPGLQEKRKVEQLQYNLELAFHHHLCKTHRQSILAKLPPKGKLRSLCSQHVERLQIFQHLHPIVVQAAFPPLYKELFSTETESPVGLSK
Sequence of Tumor necrosis factor (Homo sapiens) (P01375 whole entry, looked up): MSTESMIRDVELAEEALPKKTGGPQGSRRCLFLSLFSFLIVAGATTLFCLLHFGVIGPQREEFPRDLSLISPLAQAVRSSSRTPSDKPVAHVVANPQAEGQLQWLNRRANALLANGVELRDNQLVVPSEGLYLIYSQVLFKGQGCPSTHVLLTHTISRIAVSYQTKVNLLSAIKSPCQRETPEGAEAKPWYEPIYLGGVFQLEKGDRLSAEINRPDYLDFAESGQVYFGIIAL

N[C@@H](Cc1ccc(N(CCCl)CCCl)cc1)C(=O)O
active: Potency [1] 54.5 µM and 42.2 µM | Potency [8] 26.6 µM
inactive: activation [2] 3.45% and -0.304% | Potency [3] | Potency [4] | outcome [5] | activation [6] 3.17% and 3.79% | max response [7] -0.479% and -0.609%

C[C@]12CCC(=O)C(O)=C1CC[C@@H]1[C@@H]2CC[C@]2(C)C(=O)CC[C@@H]12
inactive: Potency [1] | activation [2] 2.01% | activation [6] 0.0711% | max response [7] -1.14% | Potency [9]

c1ccc2c(c1)Nc1ccccc1S2
inactive: max response [7] -1.15% and -1.18% | Potency [8]
active: Potency [1] 54.5 µM | Potency [3] 42.2 µM | Potency [4] 66.8 µM

O=c1[nH]c2ccccc2n1C1CCN(CCCC(c2ccc(F)cc2)c2ccc(F)cc2)CC1
inactive: activation [6] 1.32% | max response [7] -0.751%

OCCOc1ccccc1
inactive: Potency [1] | Potency [3] | Potency [4] | outcome [5] | activation [6] -1.68% and 1.95% and 8.55% | max response [7] -6.3% and -2.04% and 0.179% | Potency [8]

Cc1sc2c(c1C)C(c1ccc(Cl)cc1)=N[C@@H](CC(=O)OC(C)(C)C)c1nnc(C)n1-2
inactive: Potency [9]

C[C@@H]1[C@@H](C(=O)C[C@H]2O[C@@H]3O[C@]4(C)CC[C@@H]5[C@H](C)CC[C@@H]([C@H]2C)[C@@]35OO4)O[C@@H]2O[C@]3(C)CC[C@H]4[C@H](C)CC[C@@H]1[C@@]24OO3
inactive: Potency [9]

CC(COc1ccccc1)N(CCCl)Cc1ccccc1 (stereo not given)
active: Potency [1] 48.6 µM and 42.2 µM

Cn1c(CCCC(=O)O)nc2cc(N(CCCl)CCCl)ccc21
inactive: Potency [9]

CCOP(=S)(OCC)Oc1cc(C)nc(C(C)C)n1
inactive: Potency [1] | activation [2] -0.534% and -0.189% | Potency [3] | Potency [4] | outcome [5] | activation [6] 1.79% and 0.131% | max response [7] -5.15% and -1.07% | Potency [8]

C[C@@H]1O[C@@H](O[C@H]2C[C@@H](O)[C@]3(CO)[C@H]4[C@H](O)C[C@]5(C)[C@@H](C6=CC(=O)OC6)CC[C@]5(O)[C@@H]4CC[C@]3(O)C2)[C@H](O)[C@H](O)[C@H]1O
inactive: activation [6] 6.71% | max response [7] -0.456%

CC(=O)Oc1ccccc1C(=O)Nc1ncc([N+](=O)[O-])s1
active: Potency [1] 18.8 µM | Potency [3] 7.5 µM | Potency [4] 6.68 µM | Potency [6] 0.708 µM

CC(C)C(=O)Nc1ccc([N+](=O)[O-])c(C(F)(F)F)c1
active: Potency [1] 61.1 µM and 66.8 µM | Potency [3] 42.2 µM | Potency [4] 42.2 µM | Potency [8] 23.7 µM

Cc1cc2c(C(C)C)c(O)c(O)c(C=O)c2c(O)c1-c1c(C)cc2c(C(C)C)c(O)c(O)c(C=O)c2c1O
active: Potency [9] 30.7 µM

C[C@]12C/C(=C/O)C(=O)C[C@@H]1CC[C@@H]1[C@@H]2CC[C@@]2(C)[C@H]1CC[C@]2(C)O
active: Potency [1] 6.86 µM and 7.5 µM
inactive: Potency [3] | Potency [4] | outcome [5] | Potency [10] | activation [6] 1.36% and 0.159% | max response [7] -0.191% and -0.334%

COC[C@H]1OC(=O)c2coc3c2[C@@]1(C)C1=C(C3=O)C2CCC(=O)[C@@]2(C)C[C@H]1OC(C)=O (stereo not given in full)
inactive: Potency [9]

NCC(O)c1ccc(O)cc1 (stereo not given)
inactive: Potency [1] | activation [2] -2.66% | outcome [5] | Potency [10] | activation [6] -0.493% | max response [7] -2.88% | Potency [8]

CC(C)(C)CC(C)(C)c1ccc(O)cc1
active: Potency [7] 25.1 µM

CN(C)CCN(C)CCc1ccc(Cl)c(Cl)c1
inactive: Potency [9]

O=c1oc2ccccc2c(O)c1C(CC(O)c1ccc(-c2ccc(Br)cc2)cc1)c1ccccc1 (stereo not given)
inactive: activation [2] -6.71% | activation [6] -0.116% | max response [7] -1.05%
active: Potency [1] 27.3 µM

C=C(C)[C@H]1Cc2c(ccc3c2O[C@@H]2COc4cc(OC)c(OC)cc4[C@@H]2C3=O)O1
inactive: activation [2] 7.78% | activation [6] 3.42% | max response [7] 7.18%

CCCC(C)(COC(N)=O)COC(=O)NC(C)C (stereo not given)
inactive: Potency [1] | outcome [5] | Potency [10] | activation [6] 0.419% and -1.4% | max response [7] -0.746% and -1.22% | Potency [8]
